Only a selection was taken, and hits are over-represented in it overall.
FBPA Giardia inh: qHTS Assay for Inhibitors of Fructose-1,6-bisphosphate Aldolase from Giardia Lamblia | A8B2U2 | purified Giardia FBPA | Potency, µM (top dose mostly 59.6 µM), actives largely listed as inhibitors | 0.71% of 290,000 active | AID 2451, 2010; further: nearly all actives have a fitted effect of over 55% in size
Target sequence (A8B2U2 whole entry, looked up): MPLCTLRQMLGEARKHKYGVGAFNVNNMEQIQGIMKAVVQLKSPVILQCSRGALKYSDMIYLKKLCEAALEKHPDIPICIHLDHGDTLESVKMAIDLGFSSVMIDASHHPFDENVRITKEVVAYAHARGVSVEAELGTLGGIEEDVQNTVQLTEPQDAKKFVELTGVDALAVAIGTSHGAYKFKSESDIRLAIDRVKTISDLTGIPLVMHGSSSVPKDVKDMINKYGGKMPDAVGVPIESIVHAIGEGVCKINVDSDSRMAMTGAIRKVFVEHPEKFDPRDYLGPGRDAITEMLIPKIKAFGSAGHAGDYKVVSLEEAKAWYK
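40 nM FBPA preincubated 10 min at RT with compound (up to 57.5 uM final), then substrate plus GAPDH/TPI/NAD/arsenate coupling and diaphorase/resazurin added. Fluorescence read after 20 min at RT, 525/598 nm.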
Sm TGR inh: qHTS Assay for the Inhibitors of Schistosoma Mansoni Peroxiredoxins | Schistosoma mansoni thioredoxin glutathione reductase (TGR), Q962Y6 | purified TGR, DTNB reduction, TNB absorbance 405 nm | Potency, µM (doses to about 114 µM), actives largely listed as inhibitors | 3% of 360,000 active; further: nearly all actives have a fitted effect of over 60% in size
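First, TGR (20 nM dispensed) and NADPH were mixed with compound. Second, a 15 min room-temperature incubation followed. Third, further NADPH and then DTNB were added to start the reaction. Finally, TNB absorbance was monitored kinetically.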
LmPK inh: qHTS Assay for Inhibitors of Leishmania Mexicana Pyruvate Kinase (LmPK); AID 1721, 2009; 0.37% of 290,000 active; Potency, µM (doses to about 57.5 µM), actives largely listed as inhibitors; purified LmPK, Kinase-Glo ATP luminescence, 1 h; Q27686
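Screened at intermediate enzyme activity to detect both inhibitors and activators: LmPK at 0.1 nM, with a 0.5 nM enzyme column as activation reference. PEP 0.5 mM, ADP 0.1 mM; ATP detected by luminescence after 1 h.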
Cycloheximide cs: Cycloheximide Counterscreen for Small Molecule Inhibitors of Shiga Toxin | cell reporter, cycloheximide protein synthesis inhibition counterscreen | max response, % | 12% of 300,000 active | AID 2314, 2010; in the data active means max response mostly above about 13%, no sharp cut-off; inactive means mostly below about 14%; further: read at 38.3 µM for the half of the compounds with a filed dose
TbPYK inhibitor: qHTS of Trypanosoma Brucei Inhibitors; pyruvate kinase (Trypanosoma brucei), Q57TT1; TbPYK enzyme, Kinase-Glo Plus ATP luminescence, 45 min; Potency, µM (highest dose often 76.8 µM), usual class: inhibitors; 0.12% of 410,000 active; AID 624173, 2012; further: nearly all actives have a fitted effect of over 50% in size
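ADP (130 uM final) triggers the TbPYK reaction after compound addition; incubation is 45 min at room temperature. Kinase-Glo Plus is then added and luminescence imaged. Normalized data are fitted to concentration-effect curves.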
Shiga inhibitor: A qHTS for Small Molecule Inhibitors of Shiga Toxin. Vero cells, Shiga toxin protein synthesis inhibition reporter. inhibition, % at 38.7 µM. 9.2% of 290,000 active; in the data active means inhibition mostly above about 28%, no sharp cut-off; inactive means mostly below about 43%
Hits are given with their value; - = inactive; ? = inconclusive; . = no result given; + = active, no number; [ ] = another dose, or the depositor's remark. Unless noted, the call rests on the fitted dose curve; in most records, active means well fitted curve in the direction sought with a large enough effect; inconclusive means small, poorly fitted or top-dose-only effect, or another doubt; inactive means no such curve, though single readings can be large; an effect the other way counts as inactive or inconclusive.

SMILES	FBPA Giardia inh	Sm TGR inh	LmPK inh	Cycloheximide cs	TbPYK inhibitor	Shiga inhibitor
COc1ccc(S(=O)(=O)Nc2ccc3c(c2)OCO3)cc1C	-	-	-	-	-	-
COC(=O)/C=C/C(=O)Nc1ccc(O)c(Cl)c1	-	45µM	-	-	?	-
CC(C)[C@H](NC(=O)OC(C)(C)C)[C@@H](O)CC(=O)OC(C)(C)C	-[12.9 µM]	.	.	.	.	.
Clc1ccc(-c2nnc(CCc3ccccc3)o2)c(Cl)c1	-	-	-	41	-	90
CCN(CC)C(=O)c1cc([N+](=O)[O-])cc2c1-c1ccc([N+](=O)[O-])cc1C2=C(C#N)C#N	7.1µM	4µM	-	-	-	-
CCCc1cc(=O)n2[nH]c(C)nc2n1	-	-	-	-	-	-
CCOC(=O)N1CCN(CC(=O)Nc2nc3ccc(OC)cc3s2)CC1	?	-	-	24.8	-	44.7
Cc1nc2nc(SCC(=O)NCc3ccco3)nn2c(C)c1Cc1c(F)cccc1Cl	-	50µM	-	-	-	-
COc1ccc(Cc2nnc(NC(=O)C3CCCO3)s2)cc1 (stereo not drawn)	-	-	-	24	-	-
Cc1sc2c(c1C)c(=O)n(-c1ccccc1)c(=O)n2CC(=O)c1ccc(Cl)cc1	.	-	.	.	-	.
O=C(Nc1ccc2c(c1)OCCO2)c1cncc(Br)c1	-	-	-	23	-	-
CCN=c1scc(C)n1/N=C/c1ccc(O)c(O)c1O	?	20µM	-	25	?	-
O=C(N/N=C/c1sc2ccccc2c1O)c1ccccc1	?	-	-	50	-	61
C=CCOc1c(Br)cc(/C=N/Nc2ccc(C(=O)O)cc2)cc1OCC	-	-	-	79	-	+
O=C(CSCc1ccccc1)Nc1ccc(F)c(F)c1	-	-	-	47	-	73
Cc1cccc(C(=O)NC(=S)NNC(=O)Cc2ccccc2)c1	?	-	-	-	?	-
O/N=C/c1cn(-c2ccccc2)nn1	-	-	-	27	-	-
CCc1ccc(NC(=O)c2cc(-c3cccs3)on2)cc1	-	-	-	38.4	-	100.0
CCCCN(C(=O)NC(=O)Nc1nc2ccc(OC)cc2s1)S(C)(=O)=O	-	-	-	53	-	48
O=C(NCc1ccco1)c1ccc(C(=O)NCc2ccco2)cc1	.	.	.	.	-	.
Cc1cccc(NC(=O)CCS(=O)(=O)c2cc(Br)cc3c2N(C(=O)C2CC2)CC3)c1	.	-	.	.	-	.
COc1ccc(C2C(=O)N(C3CCC(C)CC3)CC(=O)N2CCC2=CCCCC2)cc1OC (stereo not drawn)	.	-	.	.	-	.
Cc1cc(C)nc(Nc2n[nH]c(-c3ccc(N)cc3)n2)n1	-	-	-	35.6	-	72.4
COc1cccc(Nc2ncnc3ccc(Br)cc23)c1	.	.	.	.	-	.
Cc1c[nH]c(=O)c([N+](=O)[O-])c1	-	-	-	-	-	-
SMILES	FBPA Giardia inh	Sm TGR inh	LmPK inh	Cycloheximide cs	TbPYK inhibitor	Shiga inhibitor
CN(C)CCN(C(=O)c1ccco1)c1nc2cc3c(cc2s1)OCCO3	?	-	-	38	-	-
Cc1cc(C2=NNC(=NC3CC3)SC2)c(C)n1-c1ccccc1F	-	-	-	-	?	-
O=C(NCCC1=CCCCC1)NC1CCCCC1	-	-	-	44.5	-	72.4
CCOC(=O)c1c(C)c(C(=O)Nc2ccc(N(C)C)cc2)c(C)n1CC	-	-	-	21.9	-	-
N#Cc1cccc(NC(=O)N2CC[C@@]3(CCCN(C(=O)c4cnccn4)C3)C2)c1	-	.	.	.	-	.
CSc1ccc(/C=C/C(=O)Nc2ccccc2)cc1	-	-	-	-	-	-
CC(C)OC(=O)C(C)Oc1ccc(C(=O)NCCc2ccccc2)cc1 (stereo not drawn)	-	-	-	24.8	-	40.0
CC(=O)Nc1ccc(NC(=S)NC(=O)c2cc3ccccc3o2)cc1	-	-	-	-	-	-
CC(C)(C)NC(=O)COc1ccc(CNCCc2ccccc2)cc1	-	-	-	-	-	-
Cc1ccc(S(=O)(=O)N2CCC(C(=O)Nc3cc(C(F)(F)F)ccc3N3CCOCC3)CC2)cc1C	.	-	.	.	-	.
CC1CCN(c2cc(N3CCOCC3)c([N+](=O)[O-])cc2F)CC1	-	-	-	-	-	-
O=C1NC(=O)N(c2ccccc2F)C(=O)/C1=C/c1ccc(Oc2ccc([N+](=O)[O-])cn2)cc1	-	20µM	-	-	?	-
CCCCOC(=O)Nc1nc2ccccc2s1	-	-	-	26	-	69
Cc1cccc(CNC(=O)CN2CC(C)Sc3ccccc32)c1 (stereo not drawn)	.	-	.	.	-	.
COc1cccc(-c2cnc(C(O)c3ccc(OC)c(F)c3)[nH]2)c1 (stereo not drawn)	.	.	.	.	-	.
CO[C@@]1(NC(=O)Cc2cccs2)C(=O)N2C(C(=O)O)=C(COC(N)=O)CS[C@@H]21	?	35µM	-	-	-	-
COc1cc(C2C(C#N)=C(N)Oc3cc(C)n(CCN4CCOCC4)c(=O)c32)cc(OC)c1OC (stereo not drawn)	-	-	-	41	-	-
CN(c1ccccc1)S(=O)(=O)c1cccc(NC(=O)CN2C(=O)NC3(CCCC3)C2=O)c1	.	-	.	.	-	.
CC1CCCC(C)N1C(=O)c1cc(-c2cccs2)on1 (stereo not drawn)	-	-	-	26	-	70
CC(=O)N1c2ccc(S(=O)(=O)NCC3CCC(C(=O)NCCC(C)C)CC3)cc2CC1C (stereo not drawn)	.	-	.	.	-	.
CN1CCN(C(=O)C2=C[C@@H](c3ccccc3)C[C@@H](OCCCCO)O2)CC1	-	39.8µM	-	-	-	-
CCC(=O)c1ccc(OCC(O)Cn2nc(C)cc2C)cc1 (stereo not drawn)	.	-	-	-	-	-
COc1ccc(-c2nc3ccccc3nc2-c2ccc(OC)cc2)cc1	-	-	-	-	-	-
CC(=O)c1nnn(-c2ccc(C)cc2Cl)c1C	.	-	.	.	-	.
O=C(CC1Oc2ccccc2NC1=O)NCc1ccccc1 (stereo not drawn)	-	-	-	-	-	-
SMILES	FBPA Giardia inh	Sm TGR inh	LmPK inh	Cycloheximide cs	TbPYK inhibitor	Shiga inhibitor
CNC(=O)c1ccc(-c2ccc(Cl)c(Cl)c2)s1	-	-	-	42	-	66
C(=C\c1ccccc1)/CSc1nc2ncccc2[nH]1	-	-	-	25.2	-	53.3
COC(=O)c1cccc(NC(=O)c2cc(OC)c(OC)c(OC)c2Br)c1	-	-	-	-	-	-
COc1ccc(-c2oc3ccccc3c2C(=O)OCc2ccccc2)cc1	-	-	-	31.0	-	33.7
CCOc1ccccc1NC(=O)Nc1cccc(S(N)(=O)=O)c1	-	-	-	-	-	-
COc1ccc2c(c1)C(=O)[C@@H](OC(=O)NCCOc1ccccc1)[C@H](c1ccc(OC)c(Br)c1)O2	-	.	.	.	.	.
CSCc1ccc(C(=O)NC(C)c2cnn(-c3ccccn3)c2C)o1 (stereo not drawn)	-	?	-	24	-	48
Cc1ccc(S(=O)(=O)N[C@H]2COC(=O)[C@H](C)COC(=O)C/C=C\[C@H]2C)cc1	-[12.9 µM]	.	.	.	.	.

Screening data deposited in PubChem BioAssay by National Center for Advancing Translational Sciences (NCATS).
